We go through 28 compounds from PubChem BioAssay.

Sequence of Neurogenic locus notch homolog protein 2 (Homo sapiens) (Q04721 whole entry, looked up): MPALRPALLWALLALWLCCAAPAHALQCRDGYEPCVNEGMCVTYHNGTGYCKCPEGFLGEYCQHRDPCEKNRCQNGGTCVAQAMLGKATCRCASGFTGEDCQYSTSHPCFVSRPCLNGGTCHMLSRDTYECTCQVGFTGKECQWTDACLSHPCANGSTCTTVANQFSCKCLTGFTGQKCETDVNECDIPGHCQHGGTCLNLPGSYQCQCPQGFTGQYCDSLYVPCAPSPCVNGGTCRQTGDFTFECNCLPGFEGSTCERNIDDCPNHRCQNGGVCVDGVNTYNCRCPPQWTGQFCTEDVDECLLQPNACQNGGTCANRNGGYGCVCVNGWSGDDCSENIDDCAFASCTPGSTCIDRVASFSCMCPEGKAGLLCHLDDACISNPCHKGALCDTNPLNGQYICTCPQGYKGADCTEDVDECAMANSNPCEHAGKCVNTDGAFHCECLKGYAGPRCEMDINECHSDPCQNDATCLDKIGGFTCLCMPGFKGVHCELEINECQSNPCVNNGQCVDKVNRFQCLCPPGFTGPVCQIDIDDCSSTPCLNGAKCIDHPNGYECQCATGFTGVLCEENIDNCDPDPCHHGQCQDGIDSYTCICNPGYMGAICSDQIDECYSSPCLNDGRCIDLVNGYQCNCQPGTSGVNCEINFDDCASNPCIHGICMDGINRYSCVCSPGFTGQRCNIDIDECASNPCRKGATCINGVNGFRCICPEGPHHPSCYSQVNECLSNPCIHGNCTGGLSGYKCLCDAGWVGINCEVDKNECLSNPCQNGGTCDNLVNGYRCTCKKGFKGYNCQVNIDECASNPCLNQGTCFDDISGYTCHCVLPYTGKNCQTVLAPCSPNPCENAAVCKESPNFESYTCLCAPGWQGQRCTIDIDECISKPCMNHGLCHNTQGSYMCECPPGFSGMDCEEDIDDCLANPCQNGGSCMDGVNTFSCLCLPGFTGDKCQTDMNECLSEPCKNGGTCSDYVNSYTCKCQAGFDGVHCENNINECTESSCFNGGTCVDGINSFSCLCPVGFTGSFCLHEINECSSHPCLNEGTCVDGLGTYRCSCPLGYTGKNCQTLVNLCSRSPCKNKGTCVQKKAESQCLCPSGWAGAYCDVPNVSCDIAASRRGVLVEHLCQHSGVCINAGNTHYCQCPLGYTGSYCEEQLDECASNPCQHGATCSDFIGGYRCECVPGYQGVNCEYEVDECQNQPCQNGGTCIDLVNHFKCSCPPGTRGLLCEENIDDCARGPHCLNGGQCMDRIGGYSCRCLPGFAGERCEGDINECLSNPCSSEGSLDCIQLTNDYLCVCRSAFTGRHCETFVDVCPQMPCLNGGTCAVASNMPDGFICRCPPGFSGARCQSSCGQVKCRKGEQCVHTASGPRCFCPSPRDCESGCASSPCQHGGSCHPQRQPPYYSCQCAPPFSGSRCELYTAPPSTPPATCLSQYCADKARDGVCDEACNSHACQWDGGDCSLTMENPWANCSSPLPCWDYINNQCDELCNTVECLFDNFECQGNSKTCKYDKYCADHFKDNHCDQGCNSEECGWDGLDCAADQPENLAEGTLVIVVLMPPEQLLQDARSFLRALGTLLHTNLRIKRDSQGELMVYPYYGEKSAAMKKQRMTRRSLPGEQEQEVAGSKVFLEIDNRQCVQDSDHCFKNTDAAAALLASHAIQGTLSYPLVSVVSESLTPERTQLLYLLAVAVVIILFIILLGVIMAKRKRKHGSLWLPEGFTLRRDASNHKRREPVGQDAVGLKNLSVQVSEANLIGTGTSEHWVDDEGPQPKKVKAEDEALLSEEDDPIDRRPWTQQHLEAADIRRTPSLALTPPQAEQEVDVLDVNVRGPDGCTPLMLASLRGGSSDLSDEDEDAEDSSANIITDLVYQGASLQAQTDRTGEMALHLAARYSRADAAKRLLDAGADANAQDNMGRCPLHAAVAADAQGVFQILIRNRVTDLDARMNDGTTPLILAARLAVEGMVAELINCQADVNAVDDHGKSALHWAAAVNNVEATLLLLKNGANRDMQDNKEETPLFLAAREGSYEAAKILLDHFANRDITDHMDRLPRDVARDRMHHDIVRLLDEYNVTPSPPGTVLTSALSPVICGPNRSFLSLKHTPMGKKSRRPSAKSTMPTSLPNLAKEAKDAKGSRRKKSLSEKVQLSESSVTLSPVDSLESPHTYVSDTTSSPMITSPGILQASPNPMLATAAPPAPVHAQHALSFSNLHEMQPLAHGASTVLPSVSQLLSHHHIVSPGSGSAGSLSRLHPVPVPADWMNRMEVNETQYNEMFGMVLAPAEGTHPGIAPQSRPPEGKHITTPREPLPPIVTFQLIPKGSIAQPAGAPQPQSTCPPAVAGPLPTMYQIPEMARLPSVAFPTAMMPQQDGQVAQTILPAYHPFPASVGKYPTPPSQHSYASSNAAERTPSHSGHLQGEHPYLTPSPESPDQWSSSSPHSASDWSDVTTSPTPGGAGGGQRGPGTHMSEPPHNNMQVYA

One assay concerns the target Neurogenic locus notch homolog protein 2 (Homo sapiens) (UniProt Q04721). Nature of the assay: small molecules binding Notch2 protein – biochemical, small-molecule microarray, 635 nm fluorescence, stem cell growth factors, primary screen (AID 1073). The conditions noted are these: higher = more signal.
The compound `CC(C)=CCCC(C)=CCON=C1C[C@@H](O)[C@@H](O)[C@@H]2[C@@H]3C(=O)N(Cc4ccccc4)C(=O)[C@@H]3CC[C@H]12` showed a composite z-score of 0.686.
Consider `CC(C)C[C@H](NC(=O)CCC1CC(OC(=O)NCc2cccc3ccccc23)CC2(CCCC(COC(=O)NCc3ccccc3)O2)O1)C(=O)NCC(c1ccccc1)c1ccccc1` (stereo partly drawn), for which the composite z-score came to 1.35.
Still for that read-out and setting: in the case of `CC(C)CON=C1C[C@@H](O)[C@@H](O)[C@@H]2[C@@H]3C(=O)N(C4CCCCC4)C(=O)[C@@H]3CC[C@@H]12` it was -0.0187; in that of `C[C@@H](c1ccccc1)N1C(=O)[C@H]2[C@H]3[C@H](O)[C@H](O)CC(=NO[C@@H]4O[C@H](CO)[C@@H](O)[C@H](O)[C@H]4O)[C@H]3CC[C@H]2C1=O`, 0.473; in that of `COC(=O)[C@@H]1CC[C@H](C)[C@@H](c2ccc(C)cc2)N1C(=O)c1ccc(C=NOC[C@@H](C)[C@H](OCc2ccccc2)C(C)C)cc1`, 1.13.
Still for that read-out and setting: the value for `C[C@@H](c1ccccc1)N1C(=O)[C@H]2[C@H]3[C@H](O)[C@H](O)CC(=NOCc4ccccc4)[C@H]3CC[C@H]2C1=O` was 0.39; that for `COC(=O)CC=C[C@@H](C)[C@@H](C=NOCC[C@@H]1C=C[C@H](OC(C)=O)[C@@H](COC(C)=O)O1)OC` was 0.193.

In another assay the target is Pro-neuregulin-1, membrane-bound isoform (Homo sapiens) (UniProt Q02297). Nature of the assay: small molecules binding neuregulin-1 protein – biochemical, small-molecule microarray, fluorescence 635/667, psychiatric disease protein project, primary screen (AID 1075).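 Note: score combines 667 nm spot fluorescence with signal to noise.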 Particulars: NRG1 binding, 635 nm fluorescence, higher = more signal.
Sequence of Pro-neuregulin-1, membrane-bound isoform (Homo sapiens) (Q02297 whole entry, looked up, canonical isoform): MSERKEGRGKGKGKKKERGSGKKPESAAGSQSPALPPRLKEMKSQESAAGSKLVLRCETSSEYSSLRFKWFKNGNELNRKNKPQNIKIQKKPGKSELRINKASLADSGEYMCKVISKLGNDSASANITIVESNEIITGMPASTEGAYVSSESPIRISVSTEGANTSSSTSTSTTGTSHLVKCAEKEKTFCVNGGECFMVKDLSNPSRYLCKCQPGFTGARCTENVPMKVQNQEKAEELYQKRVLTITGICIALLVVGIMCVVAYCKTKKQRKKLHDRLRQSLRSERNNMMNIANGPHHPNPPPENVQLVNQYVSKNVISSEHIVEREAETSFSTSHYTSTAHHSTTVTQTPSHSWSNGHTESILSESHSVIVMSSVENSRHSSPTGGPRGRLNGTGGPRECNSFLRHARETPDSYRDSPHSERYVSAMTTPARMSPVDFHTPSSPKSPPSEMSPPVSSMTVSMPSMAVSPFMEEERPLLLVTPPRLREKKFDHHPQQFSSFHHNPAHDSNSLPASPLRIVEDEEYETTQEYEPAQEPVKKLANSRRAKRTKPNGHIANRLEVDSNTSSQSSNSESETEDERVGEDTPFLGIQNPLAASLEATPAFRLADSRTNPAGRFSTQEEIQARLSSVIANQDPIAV
`C#CCCCON=C1[C@H]2CCn3c(=O)n(C)c(=O)n3[C@H]2[C@H](O)[C@@H]2O[C@H]12` yielded a composite z-score of -0.0714.
As to `CCCCC#C[C@@H]1C=C[C@H](OC(C)=O)[C@@H](COC(C)=O)O1`, the composite z-score was determined as 0.304.
Same read-out and setting: the value for `CO[C@@H]1COC(=O)[C@@H](C)COC(=O)[C@@H](C)NC(=O)CC=C[C@@H]1C` was -0.308; that for `Cc1ccc(S(=O)(=O)OC[C@H]2CN3[C@H](c4ccc(Br)cc4)[C@@H](C)CC[C@H]3C(=O)O2)cc1` was 0.0865.
Take `COc1ccc(COC(=O)NN=C2C[C@@H](O)[C@@H](O)[C@@H]3[C@@H]4C(=O)N(c5cccc(Oc6ccccc6)c5)C(=O)[C@@H]4CC[C@@H]23)cc1`: the composite z-score was -0.0521.
Still for that read-out and setting: in the case of `O=C1C2=CC[C@H]3C(=O)N(c4cccc(Oc5ccccc5)c4)C(=O)[C@H]3[C@H]2[C@H](O)[C@@H]2O[C@H]12` it was 0.0597.
Turning to `CC(CCN1CCCCc2nc(C)c(C)cc21)=NO[C@H](C)c1cn([C@H](CO)Cc2ccccc2)nn1`, the composite z-score is -0.0339.
Regarding `CO[C@@H]1COC(=O)[C@H](CCSC)NC(=O)CC=C[C@@H](C)COC(=O)CCC[C@H]1C`, the composite z-score was -1.28.
Same read-out and setting: in the case of `CC(CCN1CCCc2nc(C)c(C)cc21)=NO[C@@H](C)c1cc(-c2c(C)cc(C)cc2C)no1` it was 0.732.
With `CO[C@@H]1COC(=O)[C@@H](C)NC(=O)CC=C[C@@H](C)[C@H](NS(=O)(=O)c2ccc(C)cc2)COC(=O)[C@H](C)NC(=O)CC=C[C@H]1C`, the composite z-score was -0.523.
Same read-out and setting: the value for `CCN1C(=O)[C@H]2[C@H]3[C@H](O)[C@H](O)CC(=NOC[C@H]4O[C@H](c5ccccc5)C=C[C@@H]4Oc4ccc(OC)cc4)[C@@H]3CC[C@H]2C1=O` was 0.488; that for `CCOC(=O)[C@H](CC(C)C)NC(=O)CCC1CC(OC(=O)NCc2cccc3ccccc23)CC2(CCCC(COC(=O)NCC3CCCCC3)O2)O1` (stereo partly drawn) was 0.589; that for `CC(C)CCN1CCc2nc(COc3ccccc3)c3c(c2C1)CO[C@@H](C)C3` was 0.385.
Same read-out and setting: in the case of `COC(=O)CC=C[C@@H](C)[C@@H](C=NO[C@H](C)c1cn([C@H](CO)Cc2ccccc2)nn1)OC` it was -0.0545; in that of `CON=C(C)CCC(=O)OC[C@H]1O[C@H](c2ccccc2)C=C[C@@H]1Oc1ccc(OC)cc1`, -0.351.
Same read-out and setting: in the case of `CCOC(=O)NN=C1C[C@@H](O)[C@@H](O)[C@@H]2[C@@H]3C(=O)N(c4cccc(Oc5ccccc5)c4)C(=O)[C@@H]3CC[C@@H]12` it was 0.823; in that of `CCN1C(=O)[C@H]2[C@H]3[C@H](O)[C@H](O)CC(=NO[C@@H](C)c4cn([C@H](CO)Cc5ccccc5)nn4)[C@@H]3CC[C@H]2C1=O`, 0.256.
As to `COC(=O)CC=C[C@@H](C)[C@@H]1C=C[C@H](O)[C@@H](CO)O1`, the composite z-score was -0.196.
Same read-out and setting: the value for `C[C@@H](ON=C1[C@H]2CCn3c(=O)n(-c4ccccc4)c(=O)n3[C@H]2[C@H](O)[C@@H]2O[C@H]12)c1cn([C@@H]2COC[C@H]2O)nn1` was 0.406; that for `CC(CCC(=O)OC[C@H]1O[C@H](C#Cc2ccccc2)C=C[C@@H]1Oc1ccc(C)cc1)=NO[C@H](C)c1cn([C@H](CO)Cc2ccccc2)nn1` was 0.527.
On the same count and under the same terms, in the case of `C#CCCCON=C1C[C@@H](O)[C@@H](O)[C@@H]2[C@@H]3C(=O)N(C(C)(C)C)C(=O)[C@@H]3CC[C@H]12` it was -0.431.
